High-throughput results as filed in PubChem BioAssay.
Only some compounds are listed: those with a hit (about 2.4% of all), similar ones and a draw of the others.
TRHR enhancer-1: allosterically enhances the human TRH receptor; 360,000 tested, 0.66% active; enhancement, % at 2 µM; P34981; TRHR cells, fluo-8 calcium fluorescence, EC20 TRH enhancement; in the data active = enhancement above about 30%; note: 0% is about no effect
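Enhancer read-out: after compound pinning and an initial kinetic agonist-mode read, an EC20 of TRH (10 nM final) was injected and fluo-8 calcium signal (Ex 480/Em 530) followed at 1 s/cycle for 100 cycles in TRHR-expressing cells.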
GLP1R cytotox: cytotoxic in the GLP-1 receptor inverse agonist counter-screen | AID 624418 | HEK293 cAMP-luciferase reporter cells, luminescence, 24 h | Potency, µM (series often up to 38.3 µM), without a hit: at the highest dose activity change, negative = inhibition, actives largely listed as inhibitors | 410,000 tested, 0.13% active;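 note: loss of luciferase light is scored as toxicity; potency is the fitted concentration of half-maximal effect; % is set by controls: 0 for no effect and ±100 for the full control effect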
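Compound-treated cells are incubated 24 hr at 37 deg C under 5% CO2 after a 12 hour attachment period, then luciferase detection reagent is added and luminescence is measured following 12 min at room temperature; lowered signal indicates toxicity.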
GLP-1R inv ag: inverse agonists of human GLP-1 receptor; HEK293 GLP-1R CRE-luciferase, luminescence, 24 h; GLP-1R form is constitutively active; AID 624417; 410,000 tested, 1.6% active; P43220; Potency, µM (titrated, usually from 38.3 µM), for the others: at the highest dose activity change, negative = inhibition, usual class: inhibitors; note: potency is the fitted concentration of half-maximal effect; % is set by controls: 0 for no effect and ±100 for the full control effect; nearly all actives have a fitted effect of over 55% in size
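Stable HEK293 clone (constitutively active GLP-1R + cAMP-response luciferase); 200 cells/uL plated, 12 h pre-culture, compound 24 hr, 37 deg C/5% CO2; detection reagent 12 min RT; luminescence.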
PTHR1 agonist: PTHR1 (human) receptor agonism; AID 743266; HEK293 GP2 PTHR1 cells, GloSensor cAMP luminescence, 1 h; 410,000 tested, 0.075% active; Potency, µM (doses to about 115 µM), for the others: at the highest dose activation, usual class: activators; Q03431; note: potency is the fitted concentration of half-maximal effect; nearly all actives have a fitted effect of over 55% in size
Target sequence (Q03431 whole entry, looked up): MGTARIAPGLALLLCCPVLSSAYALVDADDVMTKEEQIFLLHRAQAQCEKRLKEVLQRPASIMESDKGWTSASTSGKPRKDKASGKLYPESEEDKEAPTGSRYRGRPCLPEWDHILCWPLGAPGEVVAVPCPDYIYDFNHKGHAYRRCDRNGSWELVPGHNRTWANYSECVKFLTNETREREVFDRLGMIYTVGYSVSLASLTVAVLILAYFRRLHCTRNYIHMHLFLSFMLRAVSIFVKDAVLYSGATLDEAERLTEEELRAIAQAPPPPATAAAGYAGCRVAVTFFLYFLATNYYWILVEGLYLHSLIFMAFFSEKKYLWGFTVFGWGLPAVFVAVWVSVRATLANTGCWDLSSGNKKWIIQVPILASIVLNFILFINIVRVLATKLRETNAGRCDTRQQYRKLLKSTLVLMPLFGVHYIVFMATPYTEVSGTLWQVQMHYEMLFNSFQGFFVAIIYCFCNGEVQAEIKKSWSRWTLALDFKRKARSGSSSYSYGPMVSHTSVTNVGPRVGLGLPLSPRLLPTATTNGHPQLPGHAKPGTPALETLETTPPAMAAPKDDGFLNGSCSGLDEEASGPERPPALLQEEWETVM
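HEK-293-derived GP2 cells expressing PTHR1 and a GloSensor cAMP reporter, 3,000/well, plated overnight, given luciferin plus IBMX (each 0.5 mM as added) for 1 h at 37 °C, then compound for 1 h at 37 °C. Luminescence was read after 15 min at room temperature.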
TRHR agonist-1: agonists of human TRH receptor; P34981; activation, % at 2 µM; 360,000 tested, 0.18% active; TRHR cells, calcium flux fluo-8, FDSS agonist mode; AID 493084; in the data active = activation above about 30%; note: 0% is about no effect
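Steps: seed TRHR cells overnight; add fluo-8 no-wash Ca dye, RT 30 min–1.5 h; record 10 s baseline; pin-transfer compounds; monitor fluorescence 1 cycle/s for the agonist window. Calcium increases flag candidate agonists.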
GLP1R ag: agonists of human GLP-1 receptor; Potency, µM (series often up to 45.6 µM), without a hit: at the top dose activation, usual class: activators; HEK293 GLP-1R CRE-luciferase, luminescence, 4-6 h; cells express a hypersensitive GLP-1R form; AID 624172; 380,000 tested, 0.007% active; note: potency is the fitted concentration of half-maximal effect; % of control where 0% means no effect
TRHR enhancer-2: confirmation of human TRH receptor allosteric enhancers; shares compounds with TRHR enhancer-1; TRH receptor cell assay, enhancer confirmation qHTS; AID 493076; 970 tested, under 10 active; activity change, negative = inhibition, % at 46.1 µM;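 note: compound effect scored on response to added TRH at EC20 of 10 nM; 0% is about no effect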
TRHR agonist-2: confirmation of human TRH receptor agonists; shares compounds with TRHR enhancer-1; TRHR-expressing cells, agonist activation read-out; Potency, µM (highest dose often 46.1 µM), inactives show at the highest dose activation, hits mostly activators; 970 tested, 8% active; AID 493078; note: potency is the fitted concentration of half-maximal effect; 0% is about no effect; nearly all actives have a fitted effect of over 75% in size
Numbers without * were called inactive; i = inactive; ? = inconclusive; . = no result given; [ ] = another dose, or the depositor's remark. Unless noted, calls come from the whole dose curve; as a rule, active = well fitted curve in the direction sought with a large enough effect; inconclusive = small, poorly fitted or top-dose-only effect, or another doubt; inactive = no such curve, though single readings can be large; an effect the other way counts as inactive or inconclusive.

SMILES	TRHR enhancer-1	GLP1R cytotox	GLP-1R inv ag	PTHR1 agonist	TRHR agonist-1	GLP1R ag	TRHR enhancer-2	TRHR agonist-2
CCOC(=O)CSc1ccc2nnc(-c3ccncc3)n2n1	52*	-1%	1%	i	-1	6%	4	3%
CCN(C(=O)COC(=O)CCCc1c[nH]c2ccccc12)c1c(N)n(Cc2ccccc2)c(=O)[nH]c1=O	.	4%	12%	-24%	.	-5%	.	.
CCCCN1C(=O)C(CC(=O)NCC2CCCCC2)CC(C(=O)N(CC)CC)=C1C (configuration not stated)	.	1%	-6%	-12%	.	0%	.	.
CCO[C@H]1OC(C(=O)N2CCN(Cc3ccc4c(c3)OCO4)CC2)=C[C@@H](c2ccc(Br)cc2)[C@@H]1CCCO	49*	-13%	?	-82%	0	9%	-3	1%
C/C(CC(=O)Nc1ccc(C)c(Cl)c1)=N\NC(=O)c1ccccn1	2	-8%	?	i	-1	6%	.	.
NNc1nc2ccccc2nc1C(F)(F)F	4	-3%	-6%	29%	1	0%	.	.
CC(NCc1ccc(OCc2ccc(Cl)cc2)cc1)C(O)c1ccccc1 (configuration not stated)	5	?	10µM*	-31%	1	9%	.	.
Cc1ccccc1NC(=O)CN1CCOCC1	56*	15%	14%	i	0	2%	14	0%
CC1(C)CC(NC(=O)COc2ccc3c4c(c(=O)oc3c2)CCCC4)CC(C)(C)N1	1	-3%	-11%	i	0	6%	.	.
CCCCn1nnnc1SCC(=O)Nc1ccc(N(C)C)cc1	54*	6%	?	i	0	0%	-2	1%
CC(CS(=O)(=O)c1ccc2c(c1)NC(=O)CS2)C(=O)N1CCN(c2cccc(Cl)c2)CC1 (configuration not stated)	6	-5%	-13%	-13%	-1	3%	.	.
COc1ccc(S(=O)(=O)N2CCCCC2)cc1NC(=S)Nc1ccccc1	56*	15%	-7%	i	0	0%	-2	1%
Cn1c(NCCc2ccccc2)cc(=O)n(C)c1=O	8	-2%	9%	-2%[57.5 µM]	1	-1%	.	.
CC1CCCCC12NC(=O)N(CC(=O)N1CCN(C(=O)c3ccco3)CC1)C2=O (configuration not stated)	-2	5%	10%	-19%	0	-3%	.	.
COc1ccccc1C1(O)CCN(C(=O)c2cccs2)CC1	46*	4%	0%	8%	0	3%	-3	1%
O=C(NC1CCCCC1)N1CCN(S(=O)(=O)c2ccc(F)cc2)CC1	46*	8%	-22%	-43%	0	7%	-3	1%
COc1ccc2nc(-c3ccccn3)[nH]c2c1	46*	0%	-24%	-29%	0	-7%	-3	2%
Cc1ccc(C(=O)COC(=O)c2cc(=O)[nH]c3ccccc23)cc1	47*	-3%	17%	i	-1	-1%	4	1%
COC(=O)c1c(C)oc2ccc(NS(=O)(=O)c3cccs3)cc12	53*	-14%	0%	-48%	-1	3%	-8	3%
O=C(NC1CCCCC1)N1CCN(c2nc(-c3ccccc3)cs2)CC1	-3	-7%[7.66 µM]	-2%[7.66 µM]	-53%	1	-2%	.	.
Cc1ccc(S(=O)(=O)N2CCCC2)cc1[N+](=O)[O-]	-8	0%	10%	i	-1	-3%	.	.
CCOc1cc(/C=C/C(=O)Nc2ccc(C(=O)NCCN(CC)CC)cc2)ccc1OCC(C)C	42*	?	?	-37%	0	-17%	2	1%
Cc1c(-c2nc(-c3ccccc3)no2)nnn1-c1ccc(F)c(Cl)c1	-5	2%	5%	-17%	1	.	.	.
O=C(NC(=S)Nc1ccccc1Br)C1CCC1	62*	?	-20%	i	0	15%	-7	3%
O=C(Nc1ccc2c(c1)OCCO2)c1ccc(Cl)c(Cl)c1	-6	-6%	-7%	-13%	-1	0%	.	.
SMILES	TRHR enhancer-1	GLP1R cytotox	GLP-1R inv ag	PTHR1 agonist	TRHR agonist-1	GLP1R ag	TRHR enhancer-2	TRHR agonist-2
O=C(CC(=O)c1ccccn1)c1ccccc1	.	-34%	?	-34%	.	-6%	.	.
CCN(c1cccc(C)c1)S(=O)(=O)c1ccc(-c2cc(C)no2)s1	-1	19%	?	-8%	1	9%	.	.
CCN(CC)C(=O)c1cc2c(=O)c3cc(Cl)ccc3oc2nc1C	73*	4%[7.66 µM]	9%[7.66 µM]	i	-2	16%	0	-1%
C[C@@H]1CN([C@H](C)CO)C(=O)CCCn2nncc2CO[C@@H]1CN(C)S(=O)(=O)c1cccc(F)c1	.	-9%	11%	-25%	.	-4%	.	.
Brc1ccc(-c2csc(NC3=NCCCCC3)n2)cc1	14	12%	3%	i	0	21%	.	.
NS(=O)(=O)c1ccc(C(=O)Nc2ccc(-c3nc4cccnc4s3)cc2)cc1	44*	12%	21%	-36%	1	-4%	-9	1%
O=[N+]([O-])c1ccc(N2N=C(c3ccco3)CC2c2ccccc2)cc1 (configuration not stated)	-9	104%	0%	i	28	-12%	6	?
CCOC(=O)C1=C(O)/C(=C/c2ccc(OCC(=O)O)c(OC)c2)SC1=Nc1ccc(OCC)cc1	8	5%	19%	i	-3	26%	.	.
CCCN1C(=O)/C(=C/c2ccc(N3CCOCC3)cc2)NC1=S	13	2%	-10%	-37%	48*	4%	?	16µM*
Cc1cc2nc(-c3nnnn3C3CCCCC3)c(=O)[nH]c2cc1C	.	2%	10%	i	.	5%	.	.
CCCCCOc1ccc(CSCCNC(=S)Nc2ccccc2)cc1	-1	-7%[1.53 µM]	?	-21%	2	-4%	.	.
CC1CCCN(S(=O)(=O)c2ccc(NC(=O)CCN3C(=O)c4ccccc4C3=O)cc2)C1 (configuration not stated)	-4	13%	-6%	i	38*	-1%	-2	0%
CN(C)[C@@H](CO)c1nnc([C@H](CCC(=O)O)NC(=O)C2CCNCC2)o1	-5	3%	11%	-19%	0	-3%	.	.
